Source: PubChem BioAssay (NCATS)
Results filed as inconclusive are left out. Unmarked numbers belong to inactive results. The source made the active and inactive calls. Calls come from the whole dose curve; as a rule, active = well fitted cell-killing curve with a large enough effect; inconclusive = small, poorly fitted or top-dose-only effect; inactive = flat fitted curve, though single readings scatter. *1 amine or outer side, *2 acyl side, *3 side chain or, on linkers, in order; H or OH if unused. Where a SMILES comes first, the peptide text is derived from it. Bridges are numbered along the chain shown (N, C = ends). [ ]: non-standard residue; d: D form. The star is where a group is joined. X5 = NC1=N[C@@H]([C@H](N[*:1])C(=O)[*:2])C[C@H](O)N1; ΔAla(Z-3-ureido) = NC(=O)N/C=C(\N)C(=O)O; β3hOrn = NCCC[C@H](N)CC(=O)*; Dap = NC[C@H](N)C(=O)O

Assay: qHTS assay to identify small molecule inhibitors of chordoma cells - UCH-2 (AID 1259356)
Settings: UCH-2 chordoma viability, CellTiter-Glo ATP luminescence, 48 h; series mostly up to 46.1 µM; activity change, negative = inhibition: at the top concentration
Excerpt: NIH Chemical Genomics Center [NCGC]
Chordoma is a rare and slow growing tumor that can occur anywhere along the spine, from the base of the skull to the tailbone. Current treatment options for chordoma is surgery and radiation therapy for those who are not candidates for surgery. But chordomas tend to return in the same location or surrounding areas of the original tumor after surgery and/or radiation. Chemotherapy can slow down the progression of the tumor. As chordoma is slow growing, the general cytotoxic agents that kill fast growing cells are ineffective, and some patients have been reported to respond to molecularly targeted drugs.
NCATS Pharmaceutical Collection (NPC) containing approximately 3000 clinically approved and investigational drugs were used to screen at 15 concentrations in a chordoma cell lines, UCH-2, to identify small molecule compounds that can inhibit chordoma cell growth.
NCGC Assay Protocol Summary:
Human chordoma cell line UCH-2 was dispensed at 800 per well in 4uL of culture medium into white solid bottom 1536-well plates (Corning Life Sciences, Corning, NY) using a Multidrop Combi (Thermo Scientific, Waltham, MA) dispenser. The assay plates were incubated at 37 C and 5% CO2 for an overnight, and then 23nL of compounds dissolved in DMSO and positive control were transferred using a Pintool station (Wako, San Diego, CA). Compound treatment was followed by the addition of 1uL of the combination compounds (1uM Auranofin, 500nM each of Camptothecin, Doxorubicin, Rubitecan, and Topotecan) and assay medium to each well of the assay plates using Flying Reagent Dispenser (FRD, Aurora Discovery, San Diego, CA). The assay plates were incubated at 37 C and 5% CO2 for 48hr. Then 5uL of CellTiter-Glo reagent (Promega Corporation, Madison, WI) was added to each well of the assay plates using FRD. After 30min incubation at room temperature, the luminescence signal was quantified using a ViewLux plate reader (PerkinElmer, Shelton, CT).
% is set by controls: 0 for no effect and ±100 for the full control effect; potency is the fitted concentration of half-maximal effect.

SMILES | activity change, negative = inhibition | Potency
CC(C)Cc1ccc([C@@H](C)C(=O)NS(C)(=O)=O)cc1 | -3.94% | 
C=C[C@]1(C)C[C@@H](OC(=O)CSCCN(CC)CC)[C@]2(C)[C@H](C)CC[C@]3(CCC(=O)[C@H]32)[C@@H](C)[C@@H]1O | 4.68% | 
C[C@H](N)C(=O)N[C@@H](C)P(=O)(O)O | 2.6% | 
O=C(NCCNCC(O)COc1ccc(O)cc1)N1CCOCC1 (stereo not given) | -12.2% | 
C=CC(C)(O)CC/C=C(\C)CCC=C(C)C (stereo not given) | 7.14% | 
CN[C@H](CC(C)C)C(=O)N[C@H]1C(=O)N[C@@H](CC(N)=O)C(=O)N[C@H]2C(=O)N[C@H]3C(=O)N[C@H](C(=O)N[C@@H](C(=O)O)c4cc(O)cc(O)c4-c4cc3ccc4O)[C@H](O)c3ccc(c(Cl)c3)Oc3cc2cc(c3O[C@@H]2O[C@H](CO)[C@@H](O)[C@H](O)[C@H]2O[C@H]2C[C@](C)(N)C(O)[C@H](C)O2)Oc2ccc(cc2Cl)[C@H]1O (stereo not given in full) | 10.5% | 
CCSc1ccc2c(c1)N(CCCN1CCN(C)CC1)c1ccccc1S2 | -2.08% [at 20.6 µM] | 
C[C@H](CCC(=O)O)[C@H]1CC[C@H]2[C@@H]3[C@H](O)C[C@@H]4C[C@H](O)CC[C@]4(C)[C@H]3C[C@H](O)[C@]12C | 9.77% | 
Cc1ncc(COP(=O)(O)O)c(CN)c1O | -0.195% | 
COc1cc(NCCCC(C)N)c2ncccc2c1 (stereo not given) |  | 9.2 µM (active)
Cn1c(O)c(N=NC(N)=S)c2ccccc21 | -12.6% | 
Cc1c(Cl)cccc1Nc1ncccc1C(=O)O | 0.813% | 
CO/N=C(\C(=O)N[C@@H]1C(=O)N2C(C(=O)[O-])=C(C[n+]3cccc4c3CCC4)CS[C@H]12)c1csc(N)n1 | -0.268% | 
CC1(C)C(\C=C/C=C\C=C/C=C2/N(CCCCS(=O)(=O)O)c3ccc4ccccc4c3C2(C)C)=[N+](CCCCS(=O)(=O)[O-])c2ccc3ccccc3c21 | 1.63% | 
Cc1cc(-c2ccc(N=Nc3c(S(=O)(=O)O)cc4cc(S(=O)(=O)O)cc(N)c4c3O)c(C)c2)ccc1N=Nc1c(S(=O)(=O)O)cc2cc(S(=O)(=O)O)cc(N)c2c1O |  | 8.2 µM (active)
CC1CC(OC(=O)C(O)c2ccccc2)CC(C)(C)C1 (stereo not given) | 6.07% | 
COc1ccc2c(=O)c(C)c(-c3ccccc3)oc2c1CN(C)C | 4.11% | 
Nc1ncnc2c1ncn2[C@H]1CC[C@@H](CO)O1 | 2.67% | 
O=[n+]1ccn([O-])c2ccccc21 | -28.1% | 
NC(N)=NCC1COC2(CCCCC2)O1 (stereo not given) | 12.4% [at 20.6 µM] | 

SMILES | activity change, negative = inhibition | Potency
CCCCCCCCCCCC(=O)N(CCO)CCO | -1.53% | 
Oc1ccc(Cl)c2c1CCC2 | 3.89% | 
FCOC(C(F)(F)F)C(F)(F)F | 9.6% | 
Cc1ncc(C[n+]2csc(CCOP(=O)(O)O)c2C)c(N)n1 | -6.16% | 
OC/C=C/c1ccccc1 | 0.352% | 
Cc1c(O)c(=O)ccn1C | 17.2% | 
N=C(N)n1cccn1 | 20.5% | 
NCCCC[C@H](N)C(=O)O | -13.7% | 
COc1ccc(C(=O)CCC(=O)O)c2ccccc12 | -0.418% | 
CCN(CC)CCOc1ccccc1OC | -1.47% | 
C[C@H]1[C@@H](OC(=O)CCC(=O)O)O[C@@H]2OC3(C)CC[C@H]4[C@H](C)CC[C@@H]1[C@@]24OO3 | -2.41% | 
C[Si](C)(C)O[Si](C)(C)C | -2.36% | 
Cc1nc(NS(=O)(=O)c2ccc(N)cc2)nc(C)c1Br | 5.21% | 
NC(=O)C1c2ccccc2CCc2ccccc21 | 3.12% | 
NCCC[C@H](N)CC(=O)N[C@H]1CNC(=O)[C@H]([C@H]2C[C@H](O)NC(N)=N2)NC(=O)/C(=C/NC(N)=O)NC(=O)[C@H](CO)NC(=O)[C@H](CO)NC1=O (β3hOrn-[Dap]SS[ΔAla(Z-3-ureido)][X5]; lactam 1-C) | 9.48% | 
CCOc1cc(-c2nccc3cc(OC)c(OC)cc23)cc(OCC)c1OCC | -5.33% | 
O=C(O)c1ccc(NC(=O)[C@H](Cc2ccc(O)cc2)NC(=O)c2ccccc2)cc1 | -3.39% | 
O=P(O)(O)OC[C@H]1O[C@](O)(COP(=O)(O)O)[C@@H](O)[C@@H]1O | -7.05% | 
O=C(OC[C@H]1O[C@](O)(COC(=O)c2cccnc2)[C@@H](OC(=O)c2cccnc2)[C@@H]1OC(=O)c1cccnc1)c1cccnc1 | 1.26% | 
CO[C@@H]1[C@H](OC(=O)/C=C/C=C/C=C/C=C/C(=O)O)CC[C@]2(CO2)[C@H]1[C@@]1(C)O[C@@H]1CC=C(C)C | -3.07% | 
